Screening results as filed in PubChem BioAssay.
TROY signal inh: TROY signaling inhibition; Q293 LMP1-TROYcd NF-kB luciferase reporter, 4 h; actives 0.98% (n = 360,000); inhibition, % at 10 µM; AID 1347056;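 active = compounds whose plate-normalised and pattern-corrected inhibition of the luciferase reporter signal at the single screening dose is 50% or more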
C8 TRAIL sens: caspase-8 TRAIL sensitization | actives 1% (n = 360,000) | NB7+C8 cells + TRAIL, ATPlite viability luminescence | inhibition (viability loss, TRAIL sensitization), % at 10 µM;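 active = compounds causing at least 50% loss of cell viability in the single-dose screen, relative to plate controls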
HSP90 refold inh: inhibitors of HSP90 luciferase refolding in rabbit reticulocyte lysate | actives 0.91% (n = 290,000) | luciferase refolding luminescence, 3 h | inhibition, % at 5.6 µM;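 active = inhibition above the screen-wide mean plus 3 SD, computed separately per campaign, cut at about 16% in these data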;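 also: inhibitors lower the luminescence because luciferase stays unfolded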
TWEAK Fn14 block: blocks TWEAK-Fn14 interaction in a reporter cell assay. actives 2% (n = 360,000). inhibition, % at 10 µM. AID 1159606. TWEAK-stimulated Fn14 reporter cells, luciferase luminescence, 8 h; in the data active = inhibition above about 50%
aSyn 5UTR inh: 5' untranslated region of α-synuclein, MLPCN primary screen | alpha-synuclein 5'UTR reporter, inhibitor activity | inhibition, % (tested at 7.5 µM) | actives 0.82% (n = 300,000) | AID 1813; in the data active = inhibition above about 60%;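 also: H4 neuroglioblastoma cells stably carrying SNCA 5'UTR luciferase fusion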
HIF-2a inh: inhibitors of HIF-2a; 786-0 RCC cells HIF-2a reporter, luciferase luminescence, overnight; inhibition, % at 18.8 µM; actives 0.72% (n = 360,000);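 active = inhibition of the luminescence signal of 40% or more relative to plate controls, in a single-dose primary screen at 18.75 µM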
Numbers stand for hits; – = inactive; · = no result shown. Most compounds without a hit are left out; they make up all but 3.9% or so of the library.

SMILES	TROY signal inh	C8 TRAIL sens	HSP90 refold inh	TWEAK Fn14 block	aSyn 5UTR inh	HIF-2a inh
O=C(CSc1nnc(NC(=O)c2ccc(F)cc2)s1)NCc1ccco1	–	56.4	–	–	–	–
c1ccc(OCCCCn2cnc3ccccc32)cc1	·	–	–	74.2	–	–
CC1C(=O)C(C)C(c2ccc(Cl)cc2)NC1c1ccc(Cl)cc1 (stereo not drawn)	–	–	·	–	68.5	–
O=C(c1ccc(S(=O)(=O)N2CCCCC2)cc1)N1CCN(Cc2ccc3c(c2)OCO3)CC1	–	–	–	–	–	–
COc1ccc(-n2nc(C(=O)NCC(=O)N3CCN(c4ccccc4F)CC3)c3ccccc3c2=O)cc1	–	72.3	–	–	–	–
Clc1ccc(-c2nc(-c3cnccn3)no2)cc1	–	52.8	–	–	–	–
CCc1ccc(/C=C2/SC(=S)N(CCCC(=O)Nc3ccccc3C(=O)O)C2=O)cc1	74.7	–	–	–	–	–
O=S(=O)(NCC(Nc1ccc(Cl)cc1)c1ccccc1)c1ccc(Cl)cc1 (stereo not drawn)	51	–	–	69	–	–
COC(=O)c1cc(C(=O)N2CCN(c3ccccc3OC)CC2)cc([N+](=O)[O-])c1	–	–	–	–	–	–
CCCc1ccc(C(O)c2ncc(-c3ccccc3)[nH]2)cc1 (stereo not drawn)	–	–	·	–	·	–
Cc1ccc2nc(/C(C#N)=C\c3ccc([N+](=O)[O-])o3)[nH]c2c1	–	81	–	99	–	–
CC1(C(=O)NS(=O)(=O)c2cccc(F)c2)CCN1C(=O)Cc1cccs1 (stereo not drawn)	–	–	·	–	·	–
CCCCn1c(NC(=O)CC)c(C#N)c2nc3ccccc3nc21	–	–	–	–	–	–
COC(=O)C1=C(C)N(Cc2ccc(C)cc2)C(=O)/C1=C\c1cc(OC)c(OC)c(OC)c1	–	–	–	–	–	50.9
O=c1cc(-c2ccccc2)nc2cc(-c3ccc(F)cc3)[nH]n12	–	56	·	–	–	–
O=C(Nc1ccc2c(c1)OCCO2)c1cc2sccc2n1Cc1ccccc1	–	–	–	52.9	–	–
Cc1ccc(N2C(N)=NC(N)=NC2(C)C)c(C)c1	–	72	–	–	–	–
CCOC(=O)[C@]12CCC=C1N(Cc1ccco1)C(=O)[C@H](CC(=O)NCC13CC4CC(CC(C4)C1)C3)C2	–	–	·	–	·	–
Cc1c(/C=N/NC(=O)c2ccccc2O)c2ccccn2c1C(=O)c1ccc(F)cc1	51	–	–	66	–	–
O=S(=O)(c1ccc(NC(=S)NCCC(c2ccccc2)c2ccccc2)cc1)N1CCOCC1	–	–	–	56	–	–
O=C(Nc1ccc(-c2nc3ccccc3[nH]2)cc1)c1ccccc1NS(=O)(=O)c1ccc(F)cc1	58.1	–	–	–	–	–
O=C(NCc1nc2ccccc2[nH]1)C1=C[C@H](c2csc3ccccc23)C[C@H](OCc2ccc(CO)cc2)O1	–	–	·	55	–	–
C=CCC[C@@H](Cc1ccc(F)cc1)C(=O)OC[C@@H](NC(=O)[C@@H](CC=C)CC(=O)N[C@H](CO)Cc1ccccc1)C(C)(C)C	–	–	·	–	·	–
CC(C)(C)NC(=O)C(C1CC1)n1c(=O)c(-c2ccccc2)nc2ccccc21 (stereo not drawn)	·	–	·	·	·	–
COc1cc(OC)cc(C2=Cc3ccccc3C(CC(=O)c3ccco3)N2c2ccc(-c3cccnc3)cc2)c1 (stereo not drawn)	–	–	·	–	·	–
SMILES	TROY signal inh	C8 TRAIL sens	HSP90 refold inh	TWEAK Fn14 block	aSyn 5UTR inh	HIF-2a inh
COc1cc(NC(=O)N2CCc3nc(Nc4cc(Cl)cc(Cl)c4)ncc3C2)cc(OC)c1OC	–	–	·	–	·	–
O=C(NCCc1ccc(Cl)cc1)C1CCC(CNc2nc(=S)[nH]c3ccccc23)CC1 (stereo not drawn)	–	–	–	–	65	–
O=C(CSc1n[nH]c(-c2ccccn2)n1)Nc1cccc(Cl)c1	–	–	–	–	86.4	–
Clc1ccc(-c2nnc(-c3ccccc3)o2)c(Cl)c1	–	70	–	63	–	–
O=[N+]([O-])c1ccc2nc(-c3ccc(Cl)cc3)n(OCc3ccccc3)c2c1	55.6	–	–	–	–	–
COC(=O)[C@@]12C[C@@H](CC(=O)N3CCN(C(=O)C4CC4)CC3)C(=O)N(Cc3cccc4ccccc34)C1=CCC(C)(C)C2	·	–	·	·	·	–
Fc1ccc(-c2nnc(-c3ccc(Cl)cc3Cl)o2)cc1	–	86	–	56	–	–
CCOc1ccc(/C=C2\SC(=S)N(CCC(=O)N(CCO)c3ccccc3)C2=O)cc1	–	–	–	–	–	57
CC(Sc1nnc(C2CC2)n1C1CC1)C(=O)c1ccc(Br)cc1 (stereo not drawn)	–	–	·	–	·	–
Cc1c(C(=O)N2CCC2(C)C(=O)O)oc2ccccc12 (stereo not drawn)	–	–	·	–	·	–
O=c1oc2ccccc2cc1-c1csc(Nc2nc3ccc(F)cc3s2)n1	·	·	–	·	–	·
Cc1cc(C)n(-c2ccc(C(=O)Nc3ccc(C)c(S(=O)(=O)N4CCOCC4)c3)cc2)n1	64	53	–	64	–	–
O=C(NCc1ccccc1)C(CCc1ccccc1)n1c(=O)c(-c2ccccc2)nc2ccccc21 (stereo not drawn)	·	–	·	·	·	–
COc1ccc(-c2ccc3c(c2)S(=O)(=O)c2cccc(C(=O)NCc4ccccc4Cl)c2C3=O)cc1OC	–	–	·	–	·	–
COc1cc2cnc(CCO[C@H]3CCCCO3)cc2cc1OC	52.1	–	·	–	·	–
Cc1cc(C)n(-c2cccc(C(=O)O)c2)n1	–	–	–	79.5	–	–
COc1ccc(-c2ccc3c(c2)S(=O)(=O)c2cccc(C(=O)NCCOc4ccccc4Cl)c2C3=O)cc1OC	54	76	·	–	·	–
COc1cccc(C(=O)Nc2nnc(-c3cccs3)s2)c1	–	–	–	69.9	–	–
O=C(/C=C/Nc1ccc(S(=O)(=O)Nc2ncccn2)cc1)c1cccs1	–	–	–	60.1	–	–
COC(=O)C[C@@H]1C=C[C@@H](NC(C)=O)[C@@H](CO)O1	·	–	·	·	·	–
Oc1ccc(C[C@H]2CN([C@@H](Cc3cccc(O)c3)CN3CCC[C@@H]3CN3C(=S)NC[C@@H]3Cc3ccccc3)C(=S)N2CC2CCCCC2)cc1	–	–	·	55	·	–
Fc1ccc(Oc2nc(-c3ccccc3)nnc2C(F)(F)F)cc1	–	–	–	–	–	–
CCOC(=O)[C@@H]1[C@H]2COc3cc(OC)ccc3[C@H]2N2C(=O)N(c3ccc(C(F)(F)F)cc3)C(=O)[C@]12C	–	–	·	74.4	·	–
COc1ccc(NC(=O)CCC(=O)c2cccs2)c(OC)c1	–	–	–	57	–	–
N#C/C(=C\c1cccs1)C(=O)Nc1nccs1	–	–	–	53	–	–
SMILES	TROY signal inh	C8 TRAIL sens	HSP90 refold inh	TWEAK Fn14 block	aSyn 5UTR inh	HIF-2a inh
COc1cccc(-c2cc3nc(-c4ccccc4)cc(=O)n3[nH]2)c1	–	41	–	–	–	–
O=[N+]([O-])c1ccc(O)c(C2CCCCC2)c1	61	–	·	52	·	–
CCC(=O)N1Cc2cc(C(=O)N(C)C)nc(-c3cccc(-c4cncnc4)c3)c2[C@@H]1CCO	–	–	·	–	·	–
Cc1nn(-c2ccccc2)c(C)c1-c1ccccc1O	–	–	–	–	–	–
O=C(OCC(=O)N1CCCCCC1)c1cc(S(=O)(=O)N2CCOCC2)ccc1F	–	–	·	–	·	–
Cn1ccc2c(-c3cncc4ccccc34)cc3c(c21)C1CCC3C1 (stereo not drawn)	–	–	·	–	·	–
